# Data: the supplement of paper PMC4466140
# Tests used:
# Assay in all cases: SPOT peptide array binding signal intensity (averaged, normalized) (arbitrary units (background-subtracted, floor 0; scale differs between SH3 domains)); higher = stronger binding of the SH3 domain to the peptide
# AgAbp1 = molecular target: AgAbp1
# Method in brief: (§1)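 GST-fused SH3 domains from four yeast species were expressed in E. coli BL21(DE3), purified on glutathione Sepharose and incubated at 10 μg/ml overnight at 4°C in TBS-based blocking buffer on cellulose membranes carrying synthetic 15-mer peptides, with cysteines replaced by serines. Bound protein was detected with anti-GST antibody, an HRP anti-mouse secondary and luminol, then imaged and quantified with Genespotter. Binding signal is the normalized, background-subtracted spot intensity averaged over replicates, in arbitrary units that differ between domains.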
# AgBbc1 = molecular target: AgBbc1
# Method in brief: as §1
# AgBem1-D1 = molecular target: AgBem1-D1
# Method in brief: as §1
# AgBzz1-D1 = molecular target: AgBzz1-D1
# Method in brief: as §1
# AgBzz1-D2 = molecular target: AgBzz1-D2
# Method in brief: as §1
# AgCyk3 = molecular target: AgCyk3
# Method in brief: as §1
# AgFus1 = molecular target: AgFus1
# Method in brief: as §1
# AgHof1 = molecular target: AgHof1
# Method in brief: as §1
# AgHse1 = molecular target: AgHse1
# Method in brief: as §1
# AgLsb1 = molecular target: AgLsb1
# Method in brief: as §1
# AgLsb4 = molecular target: AgLsb4
# Method in brief: as §1
# AgMyo5 = molecular target: AgMyo5
# Method in brief: as §1
# AgNbp2 = molecular target: AgNbp2
# Method in brief: as §1
# AgRvs167 = molecular target: AgRvs167
# Method in brief: as §1
# AgSho1 = molecular target: AgSho1
# Method in brief: as §1
# AgSla1-D1-D2 = molecular target: AgSla1-D1-D2
# Method in brief: as §1
# AgSla1-D3 = molecular target: AgSla1-D3
# Method in brief: as §1
# CaAbp1-D1 = molecular target: CaAbp1-D1
# Method in brief: as §1
# CaAbp1-D2 = molecular target: CaAbp1-D2
# Method in brief: as §1
# CaBbc1 = molecular target: CaBbc1
# Method in brief: as §1
# CaBem1-D1 = molecular target: CaBem1-D1
# Method in brief: as §1
# CaBzz1-D1 = molecular target: CaBzz1-D1
# Method in brief: as §1
# CaBzz1-D2 = molecular target: CaBzz1-D2
# Method in brief: as §1
# CaCyk3 = molecular target: CaCyk3
# Method in brief: as §1
# CaFus1 = molecular target: CaFus1
# Method in brief: as §1
# CaHof1 = molecular target: CaHof1
# Method in brief: as §1
# CaHse1 = molecular target: CaHse1
# Method in brief: as §1
# CaLsb1 = molecular target: CaLsb1
# Method in brief: as §1
# CaLsb4 = molecular target: CaLsb4
# Method in brief: as §1
# CaMyo5 = molecular target: CaMyo5
# Method in brief: as §1
# CaNbp2 = molecular target: CaNbp2
# Method in brief: as §1
# CaRvs167 = molecular target: CaRvs167
# Method in brief: as §1
# CaRvs167-3 = molecular target: CaRvs167-3
# Method in brief: as §1
# CaSho1 = molecular target: CaSho1
# Method in brief: as §1
# CaSla1-D1-D2 = molecular target: CaSla1-D1-D2
# Method in brief: as §1
# CaSla1-D3 = molecular target: CaSla1-D3
# Method in brief: as §1
# ScAbp1 = molecular target: ScAbp1
# Method in brief: as §1
# ScBbc1 = molecular target: ScBbc1
# Method in brief: as §1
# ScBem1-D1 = molecular target: ScBem1-D1
# Method in brief: as §1
# ScBzz1-D1 = molecular target: ScBzz1-D1
# Method in brief: as §1
# ScBzz1-D2 = molecular target: ScBzz1-D2
# Method in brief: as §1
# ScCyk3 = molecular target: ScCyk3
# Method in brief: as §1
# ScFus1 = molecular target: ScFus1
# Method in brief: as §1
# ScHof1 = molecular target: ScHof1
# Method in brief: as §1
# ScHse1 = molecular target: ScHse1
# Method in brief: as §1
# ScLsb1 = molecular target: ScLsb1
# Method in brief: as §1
# ScLsb2 = molecular target: ScLsb2
# Method in brief: as §1
# ScLsb3 = molecular target: ScLsb3
# Method in brief: as §1
# ScLsb4 = molecular target: ScLsb4
# Method in brief: as §1
# ScMyo3 = molecular target: ScMyo3
# Method in brief: as §1
# ScMyo5 = molecular target: ScMyo5
# Method in brief: as §1
# ScNbp2 = molecular target: ScNbp2
# Method in brief: as §1
# ScPex13 = molecular target: ScPex13
# Method in brief: as §1
# ScRvs167 = molecular target: ScRvs167
# Method in brief: as §1
# ScSho1 = molecular target: ScSho1
# Method in brief: as §1
# ScSla1-D1-D2 = molecular target: ScSla1-D1-D2
# Method in brief: as §1
# ScSla1-D3 = molecular target: ScSla1-D3
# Method in brief: as §1
# SpAbp1-D1 = molecular target: SpAbp1-D1
# Method in brief: as §1
# SpBbc1 = molecular target: SpBbc1
# Method in brief: as §1
# SpBzz1-D1 = molecular target: SpBzz1-D1
# Method in brief: as §1
# SpBzz1-D2 = molecular target: SpBzz1-D2
# Method in brief: as §1
# SpCyk3 = molecular target: SpCyk3
# Method in brief: as §1
# SpHof1 = molecular target: SpHof1
# Method in brief: as §1
# SpHof1-2 = molecular target: SpHof1-2
# Method in brief: as §1
# SpHof1-3 = molecular target: SpHof1-3
# Method in brief: as §1
# SpHse1 = molecular target: SpHse1
# Method in brief: as §1
# SpLsb1 = molecular target: SpLsb1
# Method in brief: as §1
# SpLsb4 = molecular target: SpLsb4
# Method in brief: as §1
# SpMyo1 = molecular target: SpMyo1
# Method in brief: as §1
# SpNbp2 = molecular target: SpNbp2
# Method in brief: as §1
# SpPex13 = molecular target: SpPex13
# Method in brief: as §1
# SpRvs167 = molecular target: SpRvs167
# Method in brief: as §1
# SpSla1-D1-D2 = molecular target: SpSla1-D1-D2
# Method in brief: as §1
# SpSla1-D3 = molecular target: SpSla1-D3
# Method in brief: as §1
binder,measurement,setting,value
FTLPPPPPPPGLDEL,SPOT peptide array binding signal intensity,AgAbp1,≤ 0
same,SPOT peptide array binding signal intensity,AgBbc1,≤ 0
same,SPOT peptide array binding signal intensity,AgBem1-D1,≤ 0
same,SPOT peptide array binding signal intensity,AgBzz1-D1,≤ 0
same,SPOT peptide array binding signal intensity,AgBzz1-D2,3
same,SPOT peptide array binding signal intensity,AgCyk3,≤ 0
same,SPOT peptide array binding signal intensity,AgFus1,≤ 0
same,SPOT peptide array binding signal intensity,AgHof1,85.8
same,SPOT peptide array binding signal intensity,AgHse1,≤ 0
same,SPOT peptide array binding signal intensity,AgLsb1,≤ 0
same,SPOT peptide array binding signal intensity,AgLsb4,≤ 0
same,SPOT peptide array binding signal intensity,AgMyo5,1170
same,SPOT peptide array binding signal intensity,AgNbp2,≤ 0
same,SPOT peptide array binding signal intensity,AgRvs167,0.833
same,SPOT peptide array binding signal intensity,AgSho1,≤ 0
same,SPOT peptide array binding signal intensity,AgSla1-D1-D2,4
same,SPOT peptide array binding signal intensity,AgSla1-D3,≤ 0
same,SPOT peptide array binding signal intensity,CaAbp1-D1,≤ 0
same,SPOT peptide array binding signal intensity,CaAbp1-D2,≤ 0
same,SPOT peptide array binding signal intensity,CaBbc1,≤ 0
same,SPOT peptide array binding signal intensity,CaBem1-D1,≤ 0
same,SPOT peptide array binding signal intensity,CaBzz1-D1,491
same,SPOT peptide array binding signal intensity,CaBzz1-D2,23
same,SPOT peptide array binding signal intensity,CaCyk3,≤ 0
same,SPOT peptide array binding signal intensity,CaFus1,≤ 0
same,SPOT peptide array binding signal intensity,CaHof1,0.5
same,SPOT peptide array binding signal intensity,CaHse1,≤ 0
same,SPOT peptide array binding signal intensity,CaLsb1,≤ 0
same,SPOT peptide array binding signal intensity,CaLsb4,≤ 0
same,SPOT peptide array binding signal intensity,CaMyo5,33.8
same,SPOT peptide array binding signal intensity,CaNbp2,≤ 0
same,SPOT peptide array binding signal intensity,CaRvs167,≤ 0
same,SPOT peptide array binding signal intensity,CaRvs167-3,≤ 0
same,SPOT peptide array binding signal intensity,CaSho1,≤ 0
same,SPOT peptide array binding signal intensity,CaSla1-D1-D2,7
same,SPOT peptide array binding signal intensity,CaSla1-D3,≤ 0
same,SPOT peptide array binding signal intensity,ScAbp1,≤ 0
same,SPOT peptide array binding signal intensity,ScBbc1,2
same,SPOT peptide array binding signal intensity,ScBem1-D1,≤ 0
same,SPOT peptide array binding signal intensity,ScBzz1-D1,12
same,SPOT peptide array binding signal intensity,ScBzz1-D2,0.5
same,SPOT peptide array binding signal intensity,ScCyk3,≤ 0
same,SPOT peptide array binding signal intensity,ScFus1,≤ 0
same,SPOT peptide array binding signal intensity,ScHof1,204
same,SPOT peptide array binding signal intensity,ScHse1,≤ 0
same,SPOT peptide array binding signal intensity,ScLsb1,0.25
same,SPOT peptide array binding signal intensity,ScLsb2,≤ 0
same,SPOT peptide array binding signal intensity,ScLsb3,≤ 0
same,SPOT peptide array binding signal intensity,ScLsb4,≤ 0
same,SPOT peptide array binding signal intensity,ScMyo3,1360
same,SPOT peptide array binding signal intensity,ScMyo5,1880
same,SPOT peptide array binding signal intensity,ScNbp2,1
same,SPOT peptide array binding signal intensity,ScPex13,1
same,SPOT peptide array binding signal intensity,ScRvs167,≤ 0
same,SPOT peptide array binding signal intensity,ScSho1,≤ 0
same,SPOT peptide array binding signal intensity,ScSla1-D1-D2,4.5
same,SPOT peptide array binding signal intensity,ScSla1-D3,1.5
same,SPOT peptide array binding signal intensity,SpAbp1-D1,≤ 0
same,SPOT peptide array binding signal intensity,SpBbc1,≤ 0
same,SPOT peptide array binding signal intensity,SpBzz1-D1,1530
same,SPOT peptide array binding signal intensity,SpBzz1-D2,9.25
same,SPOT peptide array binding signal intensity,SpCyk3,≤ 0
same,SPOT peptide array binding signal intensity,SpHof1,2.5
same,SPOT peptide array binding signal intensity,SpHof1-2,1
same,SPOT peptide array binding signal intensity,SpHof1-3,5.75
same,SPOT peptide array binding signal intensity,SpHse1,≤ 0
same,SPOT peptide array binding signal intensity,SpLsb1,≤ 0
same,SPOT peptide array binding signal intensity,SpLsb4,≤ 0
same,SPOT peptide array binding signal intensity,SpMyo1,1110
same,SPOT peptide array binding signal intensity,SpNbp2,≤ 0
same,SPOT peptide array binding signal intensity,SpPex13,≤ 0
same,SPOT peptide array binding signal intensity,SpRvs167,16.7
same,SPOT peptide array binding signal intensity,SpSla1-D1-D2,≤ 0
same,SPOT peptide array binding signal intensity,SpSla1-D3,≤ 0
